Laboratory results: the supplement of paper PMC10849652
About 7,900 targets were measured; listed, in parts, are those with a hit and a random draw of the rest. About 0.6% of all pairs of compound and target were hits.

Experiments:
Assay in all cases: log2 fold change, soluble protein after heating vs DMSO (PISA); higher = thermal stabilisation; K562 cells, 10 uM, 30 min; active = over 0.2 and 3.5 SD of the protein, either way, in both replicates (recomputed)
ralimetinib = compound: CC(C)(C)Cn1c(N)nc2ccc(-c3[nH]c(C(C)(C)C)nc3-c3ccc(F)cc3)nc21 [ralimetinib]
Outline: (§1)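 K562 cells at 2×10^6 cells/mL were treated for 30 min with 10 μM compound, and aliquots were heated for 3 min over 48°C-58°C before pooling. Extraction used PBS with 0.5% NP-40 at 4°C, and soluble protein was the supernatant after 21,000xg for 90 min, measured by TMTpro 16plex LC-MS/MS with channel sums equalised. Thermal stability values, relative to control samples and from duplicates, are log2 fold changes.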

[1] = compound: CC(C)C[C@@H](C=O)NC(=O)[C@H](CC(C)C)NC(=O)[C@H](CC(C)C)NC(=O)OCc1ccccc1
Outline: as §1

[2] = compound: CC1=C(C=C(C=C1)NC(=O)C2=CC(=CC=C2)N(C)C)NC(=O)C3=CC=C(C=C3)O
Outline: as §1

[3] = compound: CC1=CC=C(C=C1)SC2=C3C=C(SC3=CN=C2)C(=O)N
Outline: as §1

[4] = compound: CCCS(=O)(=O)Nc1ccc(F)c(C(=O)c2c[nH]c3ncc(Cl)cc23)c1F
Outline: as §1

IRAK-1-4 Inhibitor I = compound: C1COCCN1CCN2C3=CC=CC=C3N=C2NC(=O)C4=CC(=CC=C4)[N+](=O)[O-] [IRAK-1-4 Inhibitor I]
Outline: as §1

ibrutinib = compound: C=CC(=O)N1CCC[C@@H](n2nc(-c3ccc(Oc4ccccc4)cc3)c3c(N)ncnc32)C1 [ibrutinib]
Outline: as §1

[5] = compound: CC(=O)c1cnc2ccc(-c3cc(Cl)c(O)c(Cl)c3)nc2c1N[C@H]1CC[C@H](CN(C)C)CC1
Outline: as §1

[6] = compound: CC(C)C1=C2N=C(C=C(N2N=C1)NCC3=CC=CC=C3)NCCCCCCN
Outline: as §1

pinometostat = compound: CC(C)N(C[C@H]1O[C@@H](n2cnc3c(N)ncnc32)[C@H](O)[C@@H]1O)[C@H]1C[C@@H](CCc2nc3cc(C(C)(C)C)ccc3[nH]2)C1 [pinometostat]
Outline: as §1

[7] = compound: CC1=C(C(CC(=O)N1)C2=CC=C(C=C2)C(F)(F)F)C(=O)NC3=C(C=C4C(=C3)C=NN4)F
Outline: as §1

[8] = compound: CC1=C(C2=C(C=C1)C(=O)C3=CC=CC=C3N2CCCN)C
Outline: as §1

[9] = compound: CC1=NC(=CC=C1)C2=C(N=C(N2)C(C)(C)C)C3=CC4=NC=CN=C4C=C3
Outline: as §1

givinostat = compound: CCN(CC)Cc1ccc2cc(COC(=O)Nc3ccc(C(=O)NO)cc3)ccc2c1 [givinostat]
Outline: as §1

barasertib = compound: CCN(CCCOc1ccc2c(Nc3cc(CC(=O)Nc4cccc(F)c4)[nH]n3)ncnc2c1)CCOP(=O)(O)O [barasertib]
Outline: as §1

vemurafenib = compound: CCCS(=O)(=O)Nc1ccc(F)c(C(=O)c2c[nH]c3ncc(-c4ccc(Cl)cc4)cc23)c1F [vemurafenib]
Outline: as §1

[10] = compound: CC(C)(O)CC(=O)NCCn1ccc2ncnc(Nc3ccc(Oc4cccc(C(F)(F)F)c4)c(Cl)c3)c21
Outline: as §1

[11] = compound: CC1=C(C=C(C=C1)NC(=O)C2=CC(=CC=C2)C(C)(C)C#N)NC3=CC4=C(C=C3)N=CN(C4=O)C
Outline: as §1

Nexturastat A = compound: CCCCN(Cc1ccc(C(=O)NO)cc1)C(=O)Nc1ccccc1 [Nexturastat A]
Outline: as §1

[12] = compound: CCCc1cc(C)[nH]c(=O)c1CNC(=O)c1cc(-c2ccnc(N3CCN(C)CC3)c2)cc2c1cnn2C(C)C
Outline: as §1

Measured: log2 fold change

FGG (UniProt P02679)
Chain of UniProt P02679 (P02679 whole entry, looked up): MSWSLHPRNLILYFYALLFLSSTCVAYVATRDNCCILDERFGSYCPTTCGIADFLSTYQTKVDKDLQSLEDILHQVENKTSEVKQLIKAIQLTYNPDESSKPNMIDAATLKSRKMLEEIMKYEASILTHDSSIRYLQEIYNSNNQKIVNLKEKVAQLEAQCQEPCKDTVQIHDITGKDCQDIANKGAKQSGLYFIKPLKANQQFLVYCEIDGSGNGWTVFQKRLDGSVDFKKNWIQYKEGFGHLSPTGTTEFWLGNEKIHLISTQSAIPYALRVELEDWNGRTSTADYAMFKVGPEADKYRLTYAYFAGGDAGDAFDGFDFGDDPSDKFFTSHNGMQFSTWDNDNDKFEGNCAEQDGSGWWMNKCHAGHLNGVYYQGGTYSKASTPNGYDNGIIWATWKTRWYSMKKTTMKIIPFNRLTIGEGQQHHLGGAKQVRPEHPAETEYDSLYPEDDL
inactive: ralimetinib -0.048 | [1] 0.231 | [2] 0.067 | [3] -0.093 | [4] -0.214

IDH3A isoform 2 (UniProt P50213)
Chain of UniProt P50213 (P50213 whole entry, looked up): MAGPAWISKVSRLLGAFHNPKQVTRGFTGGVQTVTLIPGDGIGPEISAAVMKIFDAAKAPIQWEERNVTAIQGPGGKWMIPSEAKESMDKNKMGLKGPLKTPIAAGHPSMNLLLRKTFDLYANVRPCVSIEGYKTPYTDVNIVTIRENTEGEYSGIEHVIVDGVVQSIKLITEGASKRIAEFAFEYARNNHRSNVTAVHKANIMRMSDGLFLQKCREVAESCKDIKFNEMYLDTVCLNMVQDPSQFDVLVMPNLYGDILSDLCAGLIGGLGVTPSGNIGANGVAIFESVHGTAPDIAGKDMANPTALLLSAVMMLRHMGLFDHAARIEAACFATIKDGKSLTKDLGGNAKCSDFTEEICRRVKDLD
inactive: IRAK-1-4 Inhibitor I 0.196 | ibrutinib 0.008 | [5] -0.004 | [6] 0.153 | pinometostat 0.011 | [7] -0.033 | [8] 0.059 | [9] -0.083 | givinostat 0.175 | barasertib -0.012

IGF2 isoform 3 (UniProt P01344)
Chain of UniProt P01344 (P01344 whole entry, looked up): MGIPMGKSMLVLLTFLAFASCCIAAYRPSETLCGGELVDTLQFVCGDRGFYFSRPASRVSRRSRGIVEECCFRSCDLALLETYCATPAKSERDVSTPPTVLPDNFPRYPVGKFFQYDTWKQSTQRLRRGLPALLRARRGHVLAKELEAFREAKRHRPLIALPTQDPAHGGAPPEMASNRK
inactive: IRAK-1-4 Inhibitor I 0.066 | [6] -0.104 | pinometostat -0.107 | [9] 0.136 | vemurafenib 0.073 | givinostat -0.148

GPS2 (UniProt Q13227)
Chain of UniProt Q13227 (Q13227 whole entry, looked up): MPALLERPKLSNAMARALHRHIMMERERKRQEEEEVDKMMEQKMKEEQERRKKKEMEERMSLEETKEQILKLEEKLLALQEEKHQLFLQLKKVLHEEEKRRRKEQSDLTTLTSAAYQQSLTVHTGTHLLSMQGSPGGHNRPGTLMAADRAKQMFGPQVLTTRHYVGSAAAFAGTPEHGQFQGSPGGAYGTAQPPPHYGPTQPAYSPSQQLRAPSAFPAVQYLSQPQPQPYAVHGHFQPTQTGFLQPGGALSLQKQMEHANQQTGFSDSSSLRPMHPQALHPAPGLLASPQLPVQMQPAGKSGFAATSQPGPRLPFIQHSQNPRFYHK
active: Nexturastat A -0.316
inactive: IRAK-1-4 Inhibitor I -0.013 | ibrutinib -0.006 | ralimetinib -0.19 | [10] -0.052 | [6] 0.027 | [1] -0.069 | pinometostat 0.019 | [7] 0.006 | [8] -0.135 | [11] -0.13 | [2] -0.04 | [3] -0.17 | [9] -0.013 | vemurafenib 0.019 | [4] -0.01 | [12] 0.026 | givinostat -0.145 | barasertib -0.008

HAUS4 (UniProt Q9H6D7)
Chain of UniProt Q9H6D7 (Q9H6D7 whole entry, looked up): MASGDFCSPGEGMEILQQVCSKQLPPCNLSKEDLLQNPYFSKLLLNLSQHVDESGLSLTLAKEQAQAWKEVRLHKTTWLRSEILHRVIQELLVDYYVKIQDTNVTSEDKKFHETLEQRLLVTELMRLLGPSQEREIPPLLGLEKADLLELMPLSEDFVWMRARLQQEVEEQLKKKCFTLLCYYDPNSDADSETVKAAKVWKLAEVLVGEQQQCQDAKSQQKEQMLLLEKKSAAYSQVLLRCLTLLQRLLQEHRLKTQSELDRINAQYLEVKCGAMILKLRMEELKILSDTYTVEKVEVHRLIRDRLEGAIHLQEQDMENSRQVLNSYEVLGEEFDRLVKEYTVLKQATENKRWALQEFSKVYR
inactive: ibrutinib 0.103 | [5] -0.107 | ralimetinib 0.112 | [10] 0.246 | [1] 0.139 | [7] 0.095 | [8] 0.048 | [11] -0.143 | [2] 0.003 | [3] 0.084 | Nexturastat A -0.061 | vemurafenib -0.049 | [4] 0.012 | [12] -0.269 | givinostat 0.08 | barasertib -0.16
active: [6] -0.51

FCHO1 (UniProt O14526)
Chain of UniProt O14526 (O14526 whole entry, looked up): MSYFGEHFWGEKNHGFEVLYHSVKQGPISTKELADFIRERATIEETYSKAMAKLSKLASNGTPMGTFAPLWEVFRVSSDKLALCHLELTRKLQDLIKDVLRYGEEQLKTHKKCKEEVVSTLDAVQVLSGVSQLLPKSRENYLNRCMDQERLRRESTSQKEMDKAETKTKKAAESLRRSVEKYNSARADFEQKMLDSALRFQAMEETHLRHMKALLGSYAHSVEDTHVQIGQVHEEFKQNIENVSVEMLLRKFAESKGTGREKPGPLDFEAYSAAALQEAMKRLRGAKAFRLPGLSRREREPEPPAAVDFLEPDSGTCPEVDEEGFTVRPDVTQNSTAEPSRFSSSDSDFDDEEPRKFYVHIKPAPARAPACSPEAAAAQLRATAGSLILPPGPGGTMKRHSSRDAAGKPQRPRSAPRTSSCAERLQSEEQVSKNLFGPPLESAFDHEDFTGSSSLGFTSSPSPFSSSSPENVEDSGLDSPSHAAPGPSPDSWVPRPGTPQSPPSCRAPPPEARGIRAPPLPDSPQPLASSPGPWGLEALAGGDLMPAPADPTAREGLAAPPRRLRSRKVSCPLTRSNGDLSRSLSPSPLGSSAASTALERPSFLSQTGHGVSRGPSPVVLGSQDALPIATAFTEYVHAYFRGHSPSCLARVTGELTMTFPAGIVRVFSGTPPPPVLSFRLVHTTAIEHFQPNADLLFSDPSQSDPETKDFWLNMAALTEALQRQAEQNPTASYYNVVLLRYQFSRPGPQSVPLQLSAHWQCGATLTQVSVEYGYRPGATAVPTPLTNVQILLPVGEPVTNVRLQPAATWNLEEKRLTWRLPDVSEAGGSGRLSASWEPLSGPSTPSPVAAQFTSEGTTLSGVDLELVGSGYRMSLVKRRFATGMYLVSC
inactive: IRAK-1-4 Inhibitor I -0.114 | ralimetinib -0.081 | [10] -0.073 | [6] 0.045 | [1] 0.191 | pinometostat 0.05 | [7] 0.094 | [8] -0.011 | [11] 0.103 | [2] -0.023 | [3] 0.004 | [9] -0.016 | Nexturastat A 0.053 | vemurafenib 0.254 | [4] 0.037 | [12] -0.003 | givinostat 0.073
active: [5] -0.593

GINS2 (UniProt Q9Y248)
Chain of UniProt Q9Y248 (Q9Y248 whole entry, looked up): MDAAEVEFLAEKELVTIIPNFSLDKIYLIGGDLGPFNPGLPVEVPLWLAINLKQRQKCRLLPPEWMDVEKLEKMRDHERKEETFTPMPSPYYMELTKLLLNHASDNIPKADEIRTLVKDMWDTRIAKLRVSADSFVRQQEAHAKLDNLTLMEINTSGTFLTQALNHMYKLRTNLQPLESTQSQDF
inactive: IRAK-1-4 Inhibitor I 0 | ibrutinib -0.033 | ralimetinib 0.024 | [10] -0.02 | [6] -0.081 | [1] -0.042 | pinometostat -0.067 | [7] -0.057 | [8] 0.113 | [11] 0.136 | [2] -0.168 | [3] 0.099 | [9] 0.147 | Nexturastat A 0.174 | vemurafenib 0.102 | [4] 0.029 | [12] 0.021 | givinostat -0.038 | barasertib 0.053

FAT1 (UniProt Q14517)
inactive: IRAK-1-4 Inhibitor I 0.028 | ibrutinib 0.151 | [10] 0.01 | [6] 0.162 | [1] 0.683 | pinometostat -0.095 | [7] 0.019 | [8] 0.091 | [11] -0.036 | [2] -0.218 | [3] -0.029 | [9] 0.053 | Nexturastat A 0.104 | vemurafenib -0.199 | [4] -0.051 | [12] -0.067 | givinostat 0.044 | barasertib 0.045
active: ralimetinib -0.448

GNL3 (UniProt Q9BVP2)
Chain of UniProt Q9BVP2 (Q9BVP2 whole entry, looked up): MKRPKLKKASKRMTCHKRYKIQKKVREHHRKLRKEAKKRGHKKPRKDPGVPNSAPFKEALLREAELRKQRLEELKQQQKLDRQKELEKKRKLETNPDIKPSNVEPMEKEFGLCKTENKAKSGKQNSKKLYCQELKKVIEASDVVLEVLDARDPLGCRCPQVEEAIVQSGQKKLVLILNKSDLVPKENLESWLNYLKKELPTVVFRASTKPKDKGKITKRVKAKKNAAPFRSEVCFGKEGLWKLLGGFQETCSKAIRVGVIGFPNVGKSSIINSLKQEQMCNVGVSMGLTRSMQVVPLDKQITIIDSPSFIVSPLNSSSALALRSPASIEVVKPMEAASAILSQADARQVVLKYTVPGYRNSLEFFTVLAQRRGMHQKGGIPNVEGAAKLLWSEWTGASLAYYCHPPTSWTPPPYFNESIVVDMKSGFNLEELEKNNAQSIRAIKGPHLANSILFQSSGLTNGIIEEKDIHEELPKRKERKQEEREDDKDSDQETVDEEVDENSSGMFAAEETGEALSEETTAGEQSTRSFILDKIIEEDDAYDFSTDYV
inactive: ibrutinib 0.047 | [5] 0.012 | [10] -0.007 | [7] 0.029 | [8] 0.066 | [11] 0.002 | vemurafenib -0.12 | [12] -0.307 | barasertib 0.079
active: Nexturastat A 0.491

HNRNPUL1 (UniProt M0R247)
inactive: IRAK-1-4 Inhibitor I 0.041 | [5] -0.259 | [6] 0.121 | pinometostat -0.025 | [7] 0.031 | [8] 0.008 | [11] -0.059 | [3] -0.148 | [9] -0.075 | [4] -0.15 | givinostat 0.001

HEATR3 (UniProt Q7Z4Q2)
Chain of UniProt Q7Z4Q2 (Q7Z4Q2 whole entry, looked up): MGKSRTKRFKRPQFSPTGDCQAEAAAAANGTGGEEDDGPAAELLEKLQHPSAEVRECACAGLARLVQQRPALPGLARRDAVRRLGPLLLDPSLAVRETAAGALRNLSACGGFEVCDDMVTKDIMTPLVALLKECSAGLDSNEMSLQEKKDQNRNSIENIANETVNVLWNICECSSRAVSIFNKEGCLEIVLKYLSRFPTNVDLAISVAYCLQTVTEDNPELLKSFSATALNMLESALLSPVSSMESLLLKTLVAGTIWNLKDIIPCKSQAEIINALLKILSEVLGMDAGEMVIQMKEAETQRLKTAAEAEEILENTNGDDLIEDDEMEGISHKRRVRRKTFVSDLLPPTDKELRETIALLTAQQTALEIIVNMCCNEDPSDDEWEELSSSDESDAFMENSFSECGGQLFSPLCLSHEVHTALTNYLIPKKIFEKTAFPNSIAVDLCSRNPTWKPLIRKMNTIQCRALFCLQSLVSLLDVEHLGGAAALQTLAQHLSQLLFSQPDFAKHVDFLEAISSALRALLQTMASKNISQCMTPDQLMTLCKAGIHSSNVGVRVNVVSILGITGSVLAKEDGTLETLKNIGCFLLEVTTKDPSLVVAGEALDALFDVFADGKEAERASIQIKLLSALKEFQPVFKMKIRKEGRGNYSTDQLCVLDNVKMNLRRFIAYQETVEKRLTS
active: [6] -0.319
inactive: IRAK-1-4 Inhibitor I -0.08 | ibrutinib 0.006 | ralimetinib 0.07 | [10] -0.125 | [1] -0.137 | pinometostat -0.032 | [7] 0.216 | [8] -0.196 | [11] 0.004 | [2] 0.116 | [3] 0.034 | [9] 0.047 | Nexturastat A 0.016 | vemurafenib 0.007 | [4] 0.082 | [12] -0.067 | givinostat 0.069 | barasertib 0.144
